Results filed as inconclusive are left out. Activity calls are given as the source filed them. The calls were made as follows, unless noted: active = hit-call score of the fitted dose curve at least 0.9, where 1 is the maximum; inconclusive = response in the unintended direction; inactive = score below 0.9.
Assays:
[1] = biological target: Hepatocyte nuclear factor 3-beta (Homo sapiens) (UniProt Q9Y261); test: ATG_FoxA2_CIS: Attagene CIS-FACTORIAL HepG2 Assay for human Forkhead box A2 (FOXA2) (AID 2282942; active = hit-call score of the fitted dose curve at least 0.9, where 1 is the maximum; inactive = score below 0.9); settings: HepG2 cis-reporter transcription factor activity, 24 h; actives raise or lower the signal
Hepatocyte nuclear factor 3-beta (Homo sapiens), sequence (Q9Y261 whole entry, looked up): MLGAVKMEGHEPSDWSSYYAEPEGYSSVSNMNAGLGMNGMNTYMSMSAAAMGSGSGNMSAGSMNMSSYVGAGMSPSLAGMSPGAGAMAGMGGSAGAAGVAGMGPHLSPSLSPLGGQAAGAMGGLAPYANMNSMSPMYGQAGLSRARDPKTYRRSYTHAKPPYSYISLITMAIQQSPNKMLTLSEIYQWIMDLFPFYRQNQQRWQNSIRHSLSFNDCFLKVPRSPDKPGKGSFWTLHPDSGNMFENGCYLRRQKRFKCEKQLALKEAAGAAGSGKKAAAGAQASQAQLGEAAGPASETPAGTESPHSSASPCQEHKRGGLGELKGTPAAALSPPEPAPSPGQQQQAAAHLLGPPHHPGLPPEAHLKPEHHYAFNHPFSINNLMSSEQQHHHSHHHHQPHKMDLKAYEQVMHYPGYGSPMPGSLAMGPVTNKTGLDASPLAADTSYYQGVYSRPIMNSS
How it was run: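 HepG2 transiently transfected with a multiplexed cis-promoter reporter library read endogenous FOXA2 activity. After 24 h compound exposure, reporter mRNA was quantified by RT-PCR, HpaI digestion and capillary electrophoresis. Bidirectional fit against DMSO.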

[2] = ATG_GRE_CIS: Attagene CIS-FACTORIAL HepG2 Assay for human Glucocorticoid Response Elements (GRE) (AID 2282947; active = hit-call score of the fitted dose curve at least 0.9, where 1 is the maximum; inactive = score below 0.9); settings: HepG2 GRE cis-reporter, Attagene multiplex mRNA; actives raise or lower the signal
How it was run: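 HepG2 cells transiently transfected with multiple cis-promoter reporter units measure endogenous TF activity; 24 h compound exposure. Reporter mRNA quantified by RT-PCR, FAM labelling, HpaI digestion and capillary electrophoresis; bidirectional fit vs DMSO baseline.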

[3] = biological target: Hypoxia-inducible factor 1-alpha (Homo sapiens) (UniProt Q16665); test: ATG_HIF1a_CIS: Attagene CIS-FACTORIAL HepG2 Assay for human Hypoxia Inducible Factor 1 (HIF1A) (AID 2282951; active = hit-call score of the fitted dose curve at least 0.9, where 1 is the maximum; inactive = score below 0.9); settings: HepG2 Attagene cis-factorial HIF1a reporter transcription; actives raise or lower the signal
Hypoxia-inducible factor 1-alpha (Homo sapiens), sequence (Q16665 whole entry, looked up): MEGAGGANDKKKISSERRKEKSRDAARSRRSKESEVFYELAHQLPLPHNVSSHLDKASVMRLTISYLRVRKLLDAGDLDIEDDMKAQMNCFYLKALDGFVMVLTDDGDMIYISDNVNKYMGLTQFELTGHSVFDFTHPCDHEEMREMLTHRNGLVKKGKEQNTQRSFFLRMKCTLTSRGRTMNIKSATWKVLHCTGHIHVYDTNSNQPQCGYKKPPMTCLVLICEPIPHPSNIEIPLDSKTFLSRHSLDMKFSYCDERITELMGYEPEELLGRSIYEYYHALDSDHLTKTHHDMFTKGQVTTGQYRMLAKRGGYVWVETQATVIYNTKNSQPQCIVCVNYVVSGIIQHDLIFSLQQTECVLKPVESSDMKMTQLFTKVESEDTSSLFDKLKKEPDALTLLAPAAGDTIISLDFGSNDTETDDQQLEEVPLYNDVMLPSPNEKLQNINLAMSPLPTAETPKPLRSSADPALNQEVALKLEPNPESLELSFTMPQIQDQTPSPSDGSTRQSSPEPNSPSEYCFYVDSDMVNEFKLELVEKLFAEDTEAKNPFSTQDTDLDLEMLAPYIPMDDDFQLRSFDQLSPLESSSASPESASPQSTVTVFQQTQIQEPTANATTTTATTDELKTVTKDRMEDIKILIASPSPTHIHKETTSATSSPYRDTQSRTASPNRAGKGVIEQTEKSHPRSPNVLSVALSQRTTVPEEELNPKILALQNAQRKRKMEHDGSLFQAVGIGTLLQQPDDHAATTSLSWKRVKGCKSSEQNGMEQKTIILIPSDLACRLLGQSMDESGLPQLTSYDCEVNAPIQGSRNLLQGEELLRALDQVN
How it was run: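 HepG2 cells transiently transfected with multiple cis-regulated reporter transcription units measure endogenous transcription factor activity. After 24 h exposure, reporter mRNA is quantified by RT-PCR with 6-FAM labelling, HpaI digestion and capillary electrophoresis. Bidirectional fitting against DMSO.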

[4] = biological target: Heat shock factor protein 1 (Homo sapiens) (UniProt Q00613); test: ATG_HSE_CIS: Attagene CIS-FACTORIAL HepG2 Assay for human Heat Shock Transcription Factor 1 (HSE) (AID 2282953; active = hit-call score of the fitted dose curve at least 0.9, where 1 is the maximum; inactive = score below 0.9); settings: HepG2 HSE cis-reporter, Attagene RNA transcription; actives raise or lower the signal
Heat shock factor protein 1 (Homo sapiens), sequence (Q00613 whole entry, looked up): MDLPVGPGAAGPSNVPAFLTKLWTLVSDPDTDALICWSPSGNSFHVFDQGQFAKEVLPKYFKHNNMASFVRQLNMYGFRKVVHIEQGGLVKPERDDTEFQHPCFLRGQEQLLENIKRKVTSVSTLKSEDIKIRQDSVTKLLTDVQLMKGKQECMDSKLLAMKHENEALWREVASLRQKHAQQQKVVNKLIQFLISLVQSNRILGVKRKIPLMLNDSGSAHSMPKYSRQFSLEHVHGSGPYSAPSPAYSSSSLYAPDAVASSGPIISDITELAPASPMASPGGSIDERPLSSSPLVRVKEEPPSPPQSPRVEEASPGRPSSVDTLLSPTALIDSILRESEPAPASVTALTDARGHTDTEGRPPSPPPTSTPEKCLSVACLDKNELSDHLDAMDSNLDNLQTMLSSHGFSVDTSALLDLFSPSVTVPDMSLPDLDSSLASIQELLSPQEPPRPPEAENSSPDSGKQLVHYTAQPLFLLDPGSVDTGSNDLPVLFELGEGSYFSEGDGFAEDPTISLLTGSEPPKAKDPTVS
How it was run: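 HepG2, transient MRTU transfection, cis-promoter reporters (endogenous TF activity). 24 h compound. RNA → oligo(dT) RT → PCR → 6-FAM primer extension → HpaI cut → CE. Bidirectional fit vs DMSO.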

[5] = biological target: Signal transducer and activator of transcription 3 (Homo sapiens) (UniProt P40763); test: ATG_STAT3_CIS: Attagene CIS-FACTORIAL HepG2 Assay for human Signal Transducer and Activator of Transcription 3 (STAT3) (AID 2282963; active = hit-call score of the fitted dose curve at least 0.9, where 1 is the maximum; inactive = score below 0.9); settings: HepG2, Attagene cis-factorial STAT3 reporter transcription; actives raise or lower the signal
Signal transducer and activator of transcription 3 (Homo sapiens), sequence (P40763 whole entry, looked up): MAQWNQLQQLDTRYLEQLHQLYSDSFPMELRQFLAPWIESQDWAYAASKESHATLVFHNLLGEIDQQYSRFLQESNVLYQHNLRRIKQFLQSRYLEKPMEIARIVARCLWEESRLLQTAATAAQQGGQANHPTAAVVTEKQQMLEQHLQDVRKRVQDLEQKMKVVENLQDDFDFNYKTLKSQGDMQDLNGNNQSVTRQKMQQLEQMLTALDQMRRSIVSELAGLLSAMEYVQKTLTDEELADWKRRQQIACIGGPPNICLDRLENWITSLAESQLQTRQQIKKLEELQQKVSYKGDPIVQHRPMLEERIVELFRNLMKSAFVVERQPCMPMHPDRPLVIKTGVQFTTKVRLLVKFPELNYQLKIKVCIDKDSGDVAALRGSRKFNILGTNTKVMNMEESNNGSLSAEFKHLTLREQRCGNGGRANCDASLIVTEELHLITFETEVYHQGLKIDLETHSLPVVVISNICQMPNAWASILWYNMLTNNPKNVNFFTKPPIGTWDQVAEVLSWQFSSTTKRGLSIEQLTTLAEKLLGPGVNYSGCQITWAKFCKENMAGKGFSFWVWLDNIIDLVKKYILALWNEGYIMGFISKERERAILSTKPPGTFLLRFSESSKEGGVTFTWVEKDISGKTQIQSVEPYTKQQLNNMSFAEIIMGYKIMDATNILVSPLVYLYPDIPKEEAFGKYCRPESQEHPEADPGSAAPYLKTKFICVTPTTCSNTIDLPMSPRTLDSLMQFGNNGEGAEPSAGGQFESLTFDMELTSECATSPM
How it was run: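 HepG2 cells transiently transfected with cis-element-driven multiple reporter transcription units; after 24 h chemical exposure, reporter mRNA measured by RT-PCR, 6-FAM primer-extension labelling, HpaI digestion and capillary electrophoresis. Bidirectional fitting versus DMSO baseline.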

[6] = ATG_M_19_TRANS: Attagene TRANS-FACTORIAL HepG2 Assay for M19 Transcription Factor (Internal Marker) (AID 2282974); settings: HepG2 Attagene TRANS-FACTORIAL M19 internal marker reporter
How it was run: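 HepG2 transiently transfected with GAL4-UAS multiplex reporter constructs, exposed 24 h; reporter RNA quantified by RT-PCR, 6-FAM labeling, HpaI digestion and capillary electrophoresis; internal background marker fitted upward versus DMSO.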

[7] = biological target: Hepatocyte nuclear factor 4-alpha (Homo sapiens) (UniProt P41235); test: ATG_HNF4a_TRANS: Attagene TRANS-FACTORIAL HepG2 Assay for human Hepatocyte Nuclear Factor 4 alpha (HNF4a) (AID 2282982); settings: HepG2 HNF4a transactivation reporter, mRNA readout
Hepatocyte nuclear factor 4-alpha (Homo sapiens), sequence (P41235 whole entry, looked up, the tested form may be a part): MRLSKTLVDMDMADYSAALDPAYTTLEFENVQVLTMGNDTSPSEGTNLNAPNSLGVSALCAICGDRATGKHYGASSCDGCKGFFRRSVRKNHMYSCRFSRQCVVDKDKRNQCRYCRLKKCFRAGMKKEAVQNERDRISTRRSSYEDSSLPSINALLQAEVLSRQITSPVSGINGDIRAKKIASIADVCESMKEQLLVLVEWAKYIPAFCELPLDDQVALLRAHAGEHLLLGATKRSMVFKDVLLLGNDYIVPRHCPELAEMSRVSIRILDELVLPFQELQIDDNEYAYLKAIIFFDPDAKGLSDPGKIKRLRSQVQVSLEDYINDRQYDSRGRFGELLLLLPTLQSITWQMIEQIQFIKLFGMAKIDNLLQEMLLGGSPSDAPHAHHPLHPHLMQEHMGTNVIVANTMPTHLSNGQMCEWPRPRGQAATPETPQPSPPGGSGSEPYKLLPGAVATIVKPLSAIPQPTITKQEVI
How it was run: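 HepG2 cells transiently transfected with multiplexed GAL4-UAS reporter units responsive to chimeric NR-GAL4 proteins; compound exposure 24 h. Reporter mRNA quantified by RT-PCR, 6-FAM labelling, HpaI digestion and capillary electrophoresis; gain of signal versus DMSO baseline.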

[8] = ATG_M_32_TRANS: Attagene TRANS-FACTORIAL HepG2 Assay for M32 Transcription Factor (Internal Marker) (AID 2282984); settings: HepG2 Attagene TRANS M32 internal marker reporter;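 also: transcript level of a background control reporter unit measured by RT-PCR and capillary electrophoresis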
How it was run: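 HepG2 cells transiently transfected with multiple GAL4-UAS reporter transcription units, dosed for 24 hours; reporter mRNA quantified by RT-PCR, 6-FAM primer extension, HpaI digestion and capillary electrophoresis. Gain-of-signal fitted versus DMSO baseline; internal background-control marker.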

[9] = biological target: Myc proto-oncogene protein (Homo sapiens) (UniProt P01106); test: ATG_Myc_CIS: Attagene CIS-FACTORIAL HepG2 Assay for human Myelocytomatosis (Myc) Proto-Oncogene Transcription Factor (AID 2282990; active = hit-call score of the fitted dose curve at least 0.9, where 1 is the maximum; inactive = score below 0.9); settings: HepG2, Attagene cis-reporter transcription factor activity; actives raise or lower the signal
Myc proto-oncogene protein (Homo sapiens), sequence (P01106 whole entry, looked up): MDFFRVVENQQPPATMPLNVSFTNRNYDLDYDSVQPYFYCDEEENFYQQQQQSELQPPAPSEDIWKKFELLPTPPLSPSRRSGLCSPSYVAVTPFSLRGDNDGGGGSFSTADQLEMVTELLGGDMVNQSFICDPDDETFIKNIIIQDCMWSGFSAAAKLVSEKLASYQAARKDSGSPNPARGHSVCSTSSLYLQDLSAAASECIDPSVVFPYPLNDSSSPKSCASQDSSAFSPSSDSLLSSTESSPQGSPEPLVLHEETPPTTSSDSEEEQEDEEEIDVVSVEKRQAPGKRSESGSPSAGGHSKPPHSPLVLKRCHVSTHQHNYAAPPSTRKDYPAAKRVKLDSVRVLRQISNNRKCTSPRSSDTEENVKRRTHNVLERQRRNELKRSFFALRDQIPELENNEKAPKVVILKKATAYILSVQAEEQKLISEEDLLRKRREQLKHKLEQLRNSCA
How it was run: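 HepG2 cells transiently transfected with multiple cis-promoter-driven reporter transcription units, so endogenous TF activity is read. After 24 h compound exposure, reporter mRNA was quantified by RT-PCR, 6-FAM labelling, HpaI digestion and capillary electrophoresis; bidirectional fit versus DMSO.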

[10] = ATG_NRF2_ARE_CIS: Attagene CIS-FACTORIAL HepG2 Assay for human Nuclear Factor Erythroid 2 Related Factor 2 (NFR2) response to Antioxidant Response Elements (ARE) (AID 2282992; active = hit-call score of the fitted dose curve at least 0.9, where 1 is the maximum; inactive = score below 0.9;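 as to AC50: reporter mRNA level measured by RT-PCR and capillary electrophoresis fluorescence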); settings: HepG2 Attagene ARE/NRF2 reporter, transcription factor activity; actives raise or lower the signal
How it was run: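 Cis-factorial assay: transfected HepG2 reporter library, 24 h dosing, mRNA readout via RT-PCR/CE; DMSO-referenced bidirectional analysis.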

[11] = biological target: Cellular tumor antigen p53 (Homo sapiens) (UniProt P04637); test: ATG_p53_CIS: Attagene CIS-FACTORIAL HepG2 Assay for human p53 Transcription Factor (AID 2282994; active = hit-call score of the fitted dose curve at least 0.9, where 1 is the maximum; inactive = score below 0.9); settings: HepG2 p53 cis-element reporter, Attagene mRNA; actives raise or lower the signal
Cellular tumor antigen p53 (Homo sapiens), sequence (P04637 whole entry, looked up): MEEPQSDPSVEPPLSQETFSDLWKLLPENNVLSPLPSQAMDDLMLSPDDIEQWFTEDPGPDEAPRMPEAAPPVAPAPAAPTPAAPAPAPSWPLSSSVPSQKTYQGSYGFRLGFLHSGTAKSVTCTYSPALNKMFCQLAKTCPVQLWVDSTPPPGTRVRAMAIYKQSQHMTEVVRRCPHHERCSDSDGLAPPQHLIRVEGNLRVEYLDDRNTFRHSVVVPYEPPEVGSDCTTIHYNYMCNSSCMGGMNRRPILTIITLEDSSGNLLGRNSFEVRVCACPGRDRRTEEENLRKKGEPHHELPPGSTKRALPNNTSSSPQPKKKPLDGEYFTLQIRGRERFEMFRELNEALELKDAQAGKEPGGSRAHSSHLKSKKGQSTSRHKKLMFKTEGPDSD
How it was run: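 Using HepG2 hepatoma cells carrying cis-acting multiplexed reporters, mRNA induction is detected after a 24 h exposure. Gain- and loss-of-signal responses are fitted relative to DMSO-treated cells.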

[12] = biological target: human Peroxisome Proliferator-activated Receptor alpha (PPARa), PPARA (gene 5465) (UniProt Q07869); test: ATG_PPARa_TRANS: Attagene TRANS-FACTORIAL HepG2 Assay for human Peroxisome Proliferator-activated Receptor alpha (PPARa) (AID 2283001);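 as to AC50: potency for gain of reporter signal over DMSO so agonist or activator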
human Peroxisome Proliferator-activated Receptor alpha (PPARa), PPARA (gene 5465), sequence (Q07869 whole entry, looked up, the tested form may be a part): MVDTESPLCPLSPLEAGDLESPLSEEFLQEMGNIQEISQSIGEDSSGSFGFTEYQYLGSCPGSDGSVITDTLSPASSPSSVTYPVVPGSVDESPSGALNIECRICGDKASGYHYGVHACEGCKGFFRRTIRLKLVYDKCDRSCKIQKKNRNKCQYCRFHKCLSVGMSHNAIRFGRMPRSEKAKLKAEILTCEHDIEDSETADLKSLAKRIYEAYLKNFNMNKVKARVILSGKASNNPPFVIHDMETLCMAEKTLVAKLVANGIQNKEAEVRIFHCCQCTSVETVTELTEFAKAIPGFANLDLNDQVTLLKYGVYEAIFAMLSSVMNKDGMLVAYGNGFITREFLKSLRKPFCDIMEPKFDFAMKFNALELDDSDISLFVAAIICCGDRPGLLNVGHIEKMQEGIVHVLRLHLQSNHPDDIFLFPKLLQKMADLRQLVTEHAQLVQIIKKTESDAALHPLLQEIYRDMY
How it was run: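 HepG2 cells transiently transfected with multiplexed GAL4-UAS reporter units and chimeric NR-Gal4 constructs were dosed for 24 h. Reporter mRNA was measured by RT-PCR with fluorescent labelling and capillary electrophoresis; gain of signal fitted against DMSO.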

[13] = biological target: Cellular tumor antigen p53 (Homo sapiens) (UniProt P04637); test: TOX21_p53_BLA_p2_ratio: Tox21 HCT-116 p53 Agonism Beta-lactamase Assay, Ratio, Phase 2 (AID 2283592)
How it was run: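 In this cell-based reporter format, HCT116 cells were dosed with chemicals delivered from DMSO by 217-fold dilution and incubated 16 h at 37C. Emission at 460 and 530 nm after 2 h CCF4-AM loading provided the ratio, fitted upward versus DMSO.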

[14] = biological target: Cellular tumor antigen p53 (Homo sapiens) (UniProt P04637); test: TOX21_p53_BLA_p5_ratio: Tox21 HCT-116 p53 Agonism Beta-lactamase Assay, Ratio, Phase 5 (AID 2283599)
How it was run: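 HCT-116 cells carrying a p53-inducible beta-lactamase reporter were seeded at 4000 cells/well and dosed after 5 h with compound in DMSO (217-fold dilution). After 16 h at 37C, CCF4-AM substrate was added for 2 h, and the 460/530 nm emission ratio was scored as gain-of-signal versus DMSO.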

[15] = TOX21_p53_BLA_p5_viability: Viability Assessment in the Tox21 HCT-116 p53 Agonism Beta-lactamase Assay, Phase 5 (AID 2283600)
How it was run: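 Compounds, pinned from DMSO at 217-fold dilution, were left on the cells for 16 h. The viability endpoint was ATP content measured by CellTiter-Glo luminescence, where falling signal reflects cytotoxicity.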

[16] = biological target: Cellular tumor antigen p53 (Homo sapiens) (UniProt P04637); test: TOX21_p53_BLA_p4_ratio: Tox21 HCT-116 p53 Agonism Beta-lactamase Assay, Ratio, Phase 4 (AID 2283601)
How it was run: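 HCT116 cells carrying an inducible beta-lactamase reporter were plated at 4000 cells/well, rested 5 h, then exposed to compounds in DMSO (217-fold dilution) for 16 h at 37C. CCF4-AM substrate was loaded 2 h at room temperature; 460/530 nm emission ratio scored gain-of-signal versus DMSO.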

[17] = biological target: Paired box protein Pax-6 (Homo sapiens) (UniProt P26367); test: ATG_Pax6_CIS: Attagene CIS-FACTORIAL HepG2 Assay for human Paired Box 6 (PAX6) (AID 2282956; active = hit-call score of the fitted dose curve at least 0.9, where 1 is the maximum; inactive = score below 0.9); settings: HepG2 CIS-FACTORIAL PAX6 reporter transcription, RNA readout; actives raise or lower the signal
Paired box protein Pax-6 (Homo sapiens), sequence (P26367 whole entry, looked up): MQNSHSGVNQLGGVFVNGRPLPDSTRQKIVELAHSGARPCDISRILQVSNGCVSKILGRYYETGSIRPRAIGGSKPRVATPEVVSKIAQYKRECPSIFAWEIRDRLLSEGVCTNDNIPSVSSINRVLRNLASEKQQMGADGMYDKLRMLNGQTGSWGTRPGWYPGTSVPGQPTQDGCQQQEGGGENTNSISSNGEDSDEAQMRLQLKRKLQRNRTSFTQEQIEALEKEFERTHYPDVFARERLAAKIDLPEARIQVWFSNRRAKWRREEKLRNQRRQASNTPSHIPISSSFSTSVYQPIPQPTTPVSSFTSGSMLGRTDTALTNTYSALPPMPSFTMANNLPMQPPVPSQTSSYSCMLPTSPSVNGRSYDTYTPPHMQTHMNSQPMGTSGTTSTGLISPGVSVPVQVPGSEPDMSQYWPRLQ
How it was run: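 After twenty-four hours of chemical exposure, transfected HepG2 cells are harvested for RNA. Cis-promoter reporter transcripts are amplified, fluorescently labelled and sized by capillary electrophoresis, with gain and loss of signal scored against DMSO.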

[18] = ATG_RORE_CIS: Attagene CIS-FACTORIAL HepG2 Assay for human RAR-related Orphan Receptor Element (RORE) (AID 2282959; active = hit-call score of the fitted dose curve at least 0.9, where 1 is the maximum; inactive = score below 0.9); settings: HepG2 Attagene cis-factorial RORE reporter, mRNA; actives raise or lower the signal
How it was run: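 HepG2 cells carrying transiently transfected cis-regulated reporter units; RORE-driven reporter mRNA quantified 24 h post-dosing by RT-PCR, 6-FAM primer extension, HpaI digestion and capillary electrophoresis. Bidirectional fit versus DMSO.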

[19] = TOX21_p53_BLA_p2_viability: Viability Assessment in the Tox21 HCT-116 p53 Agonism Beta-lactamase Assay, Phase 2 (AID 2283591);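 also: compound exposure lasted 16 h at 37 °C; actives lower the ATP signal meaning cytotoxicity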
How it was run: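 HCT-116 p53-bla cells (4000/well) rested 5 h at 37C, then received compounds in DMSO (217-fold dilution) for 16 h at 37C, 5% CO2. After the CCF4 read, CellTiter-Glo was added; ATP luminescence was read after 30 min at room temperature.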

[20] = biological target: Cellular tumor antigen p53 (Homo sapiens) (UniProt P04637); test: TOX21_p53_BLA_p3_ratio: Tox21 HCT-116 p53 Agonism Beta-lactamase Assay, Ratio, Phase 3 (AID 2283596)
How it was run: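 HCT116 p53-bla cells (4000/well) given compound in DMSO (217-fold dilution) after 5 h, incubated 16 h at 37C. CCF4-AM substrate 2 h at room temperature; 460/530 nm emission ratio, gain fitted against DMSO.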

Measured: AC50

CN(C)CCC#N
not listed: [17] | [18] | [19] | [20]
inactive: all other assays above

CN(N=O)c1ccccc1
not listed: [6] | [11] | [13] | [14] | [15] | [16] | [19] | [20]
inactive: all other assays above

N#CC(c1ccccc1)c1ccccc1
active: [10] 77.9 µM
not listed: [3] | [5] | [6] | [8] | [12] | [15] | [17]
inactive: all other assays above

Nc1ccccc1C(=O)Oc1ccc2ccccc2c1
active: [17] 46.9 µM | [5] 74.5 µM | [10] 31.7 µM | [19] 85.3 µM | [14] 83.5 µM
not listed: [1] | [4] | [7] | [8] | [9] | [12]
inactive: all other assays above

BrCBr
not listed: [1] | [5] | [10] | [12] | [13] | [17]
inactive: all other assays above

Clc1ccc(-c2ccccc2)cc1
active: [10] 149 µM
not listed: [3] | [12] | [13] | [14] | [15] | [16] | [19] | [20]
inactive: all other assays above

O=P(O)(Oc1ccccc1)Oc1ccccc1
not listed: [3] | [6] | [9] | [10] | [14] | [15] | [18]
inactive: all other assays above

Nc1cc(Cl)cc(Cl)c1
not listed: [2] | [11]
inactive: all other assays above

CCCCOC(=O)CCC(=O)OCCCC
inactive: [4] | [17] | [18] | [8] | [9] | [11] | [12] | [19] | [14] | [16]

CCOC(=O)N(C)N=O
not listed: [4] | [5] | [7] | [16] | [17]
inactive: all other assays above

CCCC=NO
not listed: [3] | [4] | [16]
inactive: all other assays above

C=CCN(CC=C)C(=O)C(Cl)Cl
active: [10] 50.9 µM
not listed: [7] | [8] | [9] | [11] | [12] | [17]
inactive: all other assays above

O=c1c2ccccc2c(=O)c2c1cc(Cl)c1[nH]c3c([nH]c12)c(Cl)cc1c(=O)c2ccccc2c(=O)c13
not listed: [6] | [8] | [17] | [18] | [19] | [20]
inactive: all other assays above

COc1ncc(F)c2nc(S(=O)(=O)Nc3c(F)cccc3F)nn12
inactive: [2] | [3] | [17] | [18] | [6] | [7] | [9] | [10]

SCc1ccco1
inactive: [1] | [2] | [4] | [17] | [18] | [5] | [6] | [7] | [8] | [11]
active: [10] 71.2 µM | [12] 33 µM

Cc1ncc(C[n+]2csc(CCO)c2C)c(N)n1
inactive: [1] | [5] | [6] | [7] | [9] | [11] | [19] | [20] | [14] | [15] | [16]

CC(C)(Cl)Cl
not listed: [1] | [7] | [9] | [15] | [17] | [18] | [19]
inactive: all other assays above

CC(C)[C@@H](C(=O)O[C@@H](C#N)c1cccc(Oc2ccccc2)c1)c1ccc(Cl)cc1
not listed: [1] | [2] | [6] | [7] | [10] | [12] | [18]
inactive: all other assays above

— PubChem BioAssay (EPA / NIEHS)
